Assay results from PubChem BioAssay (NCI).
The panel holds about 83,000 compounds, 20% with a hit somewhere; the sample as a whole holds those more often.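 A percent growth of 40 corresponds to 60% growth inhibition; 0 means no net growth; -100 means all cells died. Active threshold: below 10.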 Calls of active or inactive are those of the source.

Each compound was assayed on MOLT-4 leukemia (assay: NCI-60 one-dose screen, 48 h (100 = growth as untreated, 0 = no growth, -100 = all killed)). Settings: 10 µM unless noted.
Method: Growth inhibition of the MOLT-4 human tumor cell line is measured as a screen for anti-cancer activity. Cells are grown in 96 well plates and exposed to the test compound for 48 hours. Compounds are tested at a single concentration, which is 10^-5 M for most compounds. The reported endpoint is percent growth (GI% or GIPRCNT), where numbers from 0 - 100% represent growth inhibition, and numbers from -100% - 0 represent cell death. For example, a value of 40 represents 60% growth inhibition. A value of 0 means no net growth occurred over the course of the experiment. A value of -40 indicates 40% of cells at the beginning of the experiment died by the end of the experiment. A value of -100 means all cells are dead at the end of the experiment.
NCI-60 Human Tumor Cell Lines Screen was performed using the standard one-dose NCI protocol, which is described in more detail at https://dtp.cancer.gov/discovery_development/nci-60/default.htm.
Compounds with GIPRCNT values below 10 were considered active. Activity score was based on GIPRCNT using the following formula: […]
Score is 0 for GIPRCNT values of 100 or above, 50 for GIPRCNT values of 0, and 100 for GIPRCNT values of -100.
For `CC1CCC(C(C)(C)[N+](C)(C)C)CC1` (stereo not given), the growth was 101% (inactive). In the case of `Oc1cccc(CNC2CCCCC2)c1`, the growth is reported as 106% (inactive). In the case of `COc1cc(C(=O)N2CCN(c3ccccc3)CC2)c2ccccc2n1`, the growth is reported as 29.9% (inactive). `CCOC(=O)/C(C#N)=C\c1c[nH]c2ccccc12` was tested, and the growth was 81.6% (inactive). In the case of `Cc1cc(Cc2ccccc2)c(O)c(Cc2ccccc2)c1`, the growth is reported as 64.6% (inactive). For `c1ccc(Nc2ccccn2)nc1`, the growth was 91.7% (inactive). For `NC(=O)NCCO`, the growth was 96.3% (inactive). For `C=C1C(=O)C2CCC1C2` (stereo not given), the growth was 94.7% (inactive). In the case of `O=C(O)CC1=CCCCC1`, the growth is reported as 97.5% (inactive). For `CC(C)C(=O)OCCOc1ccc(C(C)(C)C)cc1`, the growth was 114% (inactive). For `CCOC(OCC)C(=O)c1ccccc1`, the growth was 124% (inactive). `C=CC(C)(C)n1cc(C2=C(O)C(=O)C(c3cn(C(C)(C)C=C)c4ccccc34)=C(O)C2=O)c2ccccc21` was tested, and the growth was 88.7% (inactive). In the case of `CN(CCCN(C)CCC1CCCCC1)CCC1CCCCC1`, the growth is reported as 20.5% (inactive). In the case of `COc1cc(-c2ccc(NC(=O)CC(C)=O)c(OC)c2)ccc1NC(=O)CC(C)=O`, the growth is reported as 89.5% (inactive). For `CCOC(=O)C(COS(C)(=O)=O)(COS(C)(=O)=O)C(=O)OCC`, the growth was 96.3% (inactive). With `CCOC(=N)CC(=O)Nc1cccc(C)c1Cl` the growth was 108% (inactive). `O=C(O)C1CSC(c2ccccc2)N1` (stereo not given) was tested, and the growth was 115% (inactive). In the case of `CCC(/C=C\C(C)=O)CC`, the growth is reported as 112% (inactive). In the case of `O=C(O)C1CCCN1C(=O)OCc1ccccc1` (stereo not given), the growth is reported as 96.2% (inactive). In the case of `Ic1cccs1`, the growth is reported as 98.9% (inactive). `CC(=O)Nc1ncc(S(=O)(=O)c2ccc([N+](=O)[O-])cc2)s1` was tested, and the growth was 102% (inactive). `CSc1nc2[nH]ncc2c(=O)[nH]1` was tested, and the growth was 110% (inactive). In the case of `N#C/C(=C\c1ccc2c(c1)OCO2)c1ccccc1`, the growth is reported as 57.8% (inactive). In the case of `NNc1ncnc2c1ncn2C1OC(CO)C(O)C1O` (stereo not given), the growth is reported as 109% (inactive). In the case of `CCCCCC(=O)OCCC1CCCCC1`, the growth is reported as 95.7% (inactive). With `Nc1ccc(F)c(Cl)c1F` the growth was 108% (inactive). In the case of `Nc1ncc([N+](=O)[O-])cn1`, the growth is reported as 105% (inactive). For `COC(=O)C1=C(C)C(=O)CC1`, the growth was 101% (inactive). For `OCC1OC(n2ccc3c2ncn2ncnc32)C(O)C1O` (stereo not given), the growth was 16.1% (inactive). For `Oc1cc2ccccc2c(-c2c(O)c(O)cc3ccccc23)c1O`, the growth was 30.6% (inactive). In the case of `O=C1NCC2CCCC1C2` (stereo not given), the growth is reported as 103% (inactive). `CCOP(=O)(NC(c1ccccc1)c1ccccc1)OCC` was tested, and the growth was 106% (inactive). In the case of `CCOC(=O)CNC(=O)Sc1ccc(C(C)(C)C)cc1`, the growth is reported as 32.5% (inactive). `CCCC(=O)c1cccs1` was tested, and the growth was 100% (inactive). `Nc1ccn(C2CC(N)C(CO)O2)c(=O)n1` (stereo not given) was tested, and the growth was 31% (inactive). In the case of `OCC1CCC(O)C(CO)N1` (stereo not given), the growth is reported as 106% (inactive). With `COc1ccc2c(Cl)cc(NC(=O)Nc3c(C)cccc3C)nc2c1` the growth was 81.6% (inactive). In the case of `COc1cccc(C(=O)NNC(=O)c2cccc3ccccc23)c1`, the growth is reported as 98.8% (inactive). For `COC(c1ccc2c(c1)OCO2)C(C)Br` (stereo not given), the growth was 91.6% (inactive). With `Cc1cc(C)cc(OCC(=O)O)c1` the growth was 124% (inactive).
